Laboratory results published in PubChem BioAssay (Tox21).
Inconclusive results are not listed. Entries that show only a call come without a potency. A number with no mark means an inactive call. Activity calls are given as the source filed them. The call rests on the fitted dose curve; in most records, active means well fitted cell-killing curve with a large enough effect in the repeat runs; inconclusive means weak or mixed curves, or effect the other way; inactive means flat fitted curve, though single readings scatter.

Test: qHTS assay to identify small molecule antagonists of the androgen receptor (AR) signaling pathway using the MDA cell line - cell viability counter screen (AID 743041; further: nearly all actives have a fitted effect of over 45% in size)
Conditions: MDA-kb2 viability, CellTiter-Fluor, 16 h, cells co-treated with R1881 androgen agonist; series mostly up to 70.3 µM
Excerpt: National Center for Advancing Translational Sciences [NCATS]
NIH Chemical Genomics Center [NCGC]
U.S. Environmental Protection Agency [EPA]
National Institutes of Environmental Health Sciences [NIEHS]
National Toxicology Program [NTP]
U.S. Food and Drug Administration [FDA]
Androgen receptor (AR), a nuclear hormone receptor, plays a critical role in AR-dependent prostate cancer and other androgen related diseases. Endocrine disrupting chemicals (EDCs) and their interactions with steroid hormone receptors like AR may cause disruption of normal endocrine function as well as interfere with metabolic homeostasis, reproduction, developmental and behavioral functions. To identify the compounds that inhibit AR signaling, MDA-kb2 AR-luc cell line (from ATCC, deposited by Wilson et al.) was used to screen the Tox21 10K compound library. MDA-kb2 AR-luc cell line is human breast carcinoma cell line that was stably transfected with a luciferase reporter gene under control of the MMTV promoter containing response elements for both androgen receptor (AR) and glucocorticoid receptor (GR). The cytotoxicity of the Tox21 compound library against the MDA-kb2 AR-luc cell line was tested in parallel by measuring the cell viability using CellTiter-Fluor assay (Promega, Madison, WI) in the same wells.
Tox21 Assay Protocol Summary:
MDA-kb2 AR-luc cells were dispensed at 3,000 cells/4 uL/well of culture medium into white wall/solid-bottom 1536-well plates using a Multidrop Combi (ThermoFisher Scientific, Waltham, MA) dispenser. After the assay plates were incubated at a 37C and 0% CO2 for 5 hr, 23 nL of compounds dissolved in DMSO, positive controls or DMSO only was transferred to the assay plate by a Pintool station (Kalypsys, San Diego, CA), followed by addition of 1 uL of agonist (R1881) in culture medium using a Bioraptr Flying Reagent Dispenser (FRD) workstation (Beckman Coulter, Indianapolis, IN, USA). The plates were incubated at a 37C and 0% CO2 for 16 h. After 15.5 h incubation, 1uL of CellTiter-Fluor reagent (Promega) was added using a Bioraptr FRD to each plate for measuring cytotoxicity. The fluorescence intensity was quantified on a ViewLux plate reader (PerkinElmer, Shelton, CT) following 30 min incubation at 37C and 0% CO2.
Potency means the concentration at half of the fitted maximal effect.

SMILES | Potency | viability change, negative = cytotoxic
CC[C@H](C)COC(=O)/C=C/c1ccc(N=Cc2ccc(OC)cc2)cc1 | inactive | –
CC/C=C\CCCCCO | inactive | –
CC(=O)[C@H]1CC[C@H]2[C@@H]3CCC4=CC(=O)CC[C@]4(C)[C@H]3CC[C@]12C | inactive | –
OC1CCC(C2CCCCC2)CC1 (stereo not given) | inactive | –
COc1cc(S(=O)(=O)O)c(C)cc1N=Nc1c(O)ccc2cc(S(=O)(=O)O)ccc12 | 24.3 µM (active) | –
Cc1ccc(C(C)C)cc2c(C)ccc1-2 | inactive | –
CCCCOC(=O)CO | inactive | –
Oc1ccccc1O | inactive | –
O=C(O)CCN(C1(C(=O)NO)CCCC1)S(=O)(=O)c1ccc(Oc2ccc(F)cc2)cc1 | inactive | –
CCCCNS(=O)(=O)c1ccc(C)cc1 | inactive | –
CC1=Nc2ccccc2C1(C)C | inactive | –
Cc1cc(C(C)(C)C)c(O)c(C)c1Cn1c(=O)n(Cc2c(C)cc(C(C)(C)C)c(O)c2C)c(=O)n(Cc2c(C)cc(C(C)(C)C)c(O)c2C)c1=O | inactive | –
CC(C)(C)C1CCC(=O)CC1 | inactive | –
CCn1c2ccccc2c2cc([N+](=O)[O-])ccc21 | inactive | –
O=C(O)CN(CCN(CC(=O)O)CC(=O)O)CC(=O)O | inactive | –
CCCCCCCCCCOC(=O)c1ccccc1C(=O)OCCCCCCCC | inactive | –
C=C(C)c1cccc(C(=C)C)c1 | inactive | –
Cc1ccc(C)cc1 | inactive | –
CC1=CCC(=C(C)C)CC1 | inactive | –
CC(CO)Oc1ccccc1 (stereo not given) | inactive | –

SMILES | Potency | viability change, negative = cytotoxic
Cl[Si](Cl)(c1ccccc1)c1ccccc1 | inactive | –
Cc1c(F)c(N2CCNC(C)C2)cc2c1c(=O)c(C(=O)O)cn2C1CC1 (stereo not given) | inactive | –
CCCNCCC | inactive | –
Cc1cccc2cccnc12 | inactive | –
Cc1c(C)c2c(c(C)c1O)CC[C@@](C)(CCC[C@H](C)CCC[C@H](C)CCCC(C)C)O2 | inactive | –
C#C[C@]1(OC(C)=O)CC[C@H]2[C@@H]3CCC4=C[C@@H](OC(C)=O)CC[C@@H]4[C@H]3CC[C@@]21C | inactive | –
CN(C)Cc1ccccc1O | inactive | –
O=c1c(O)c(-c2ccc(O)cc2O)oc2cc(O)cc(O)c12 | inactive | –
O=C1CCc2cc(OCCCCc3nnnn3C3CCCCC3)ccc2N1 | inactive | –
C#CC1(O)CC[C@H]2[C@@H]3CCC4=CCCC[C@@H]4[C@H]3CC[C@@]21C (stereo not given in full) | inactive | –
COC1=C(OC)C(=O)C(CCCCCCCCCCO)=C(C)C1=O | inactive | –
CCCCC/C=C\C/C=C\CCCCCCCC(=O)O | inactive | –
c1ccsc1 | inactive | –
COc1cccc(OC)c1C(=O)O | inactive | –
CCN(CC)c1ccc2c(-c3ccc(S(=O)(=O)O)cc3S(=O)(=O)[O-])c3ccc(=[N+](CC)CC)cc-3oc2c1 | 11.2 µM (active) | –
CCC(C)[O-].CCC(C)[O-].CCOC(=O)/C=C(/C)[O-].[Al+3] | inactive | –
C#C[C@]1(OC(C)=O)CC[C@H]2[C@@H]3CCC4=C/C(=N/O)CC[C@@H]4[C@H]3CC[C@@]21CC | inactive | –
Nc1ccc(Oc2ccc(Cl)cc2)cc1 | inactive | –
CCCCCCCCCCCCCC[N+](C)(C)Cc1ccccc1 | 49.3 µM (active) | –
O=C(O)O | – | -5.91% [at 8.47 µM]
